In the supplement of paper PMC6522484:
± gives the standard deviation of the averaged measurements.

Key:
[1] = tested on: DLD1; assay: cell viability (CellTiter-Glo) relative to plate median (fraction of plate median); higher = more viable cells; conditions: 5 µM; treatment time 24 h; reporter: 7TFP
Method in brief: (§1)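 Colorectal cancer cell lines stably carrying lentiviral TCF/Wnt firefly luciferase reporters (7TFP or TCF4/Wnt) were plated in 384-well plates and, 24 h later, given library compounds at a final 5 µM for 24 h. Firefly luciferase or CellTiterGlo luminescence was read on parallel plates with a Tecan F500 reader. Each well's signal was normalised to the plate median in webcellHTS2 (additive, without log transformation). Values are the mean of two independent replicates.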

[2] = tested on: HCT116; assay: as above; conditions: 5 µM; treatment time 24 h; reporter: TCF4/Wnt
Method in brief: as §1

[3] = tested on: SW480; assay: as above; conditions: 5 µM; treatment time 24 h; reporter: 7TFP
Method in brief: as §1

[4] = tested on: DLD1; assay: TCF/Wnt firefly luciferase reporter signal relative to plate median (fraction of plate median); higher = higher Wnt reporter signal; conditions: 5 µM; treatment time 24 h; reporter: 7TFP
Method in brief: as §1

[5] = tested on: SW480; assay: as above; conditions: 5 µM; treatment time 24 h; reporter: 7TFP
Method in brief: as §1

Row | SMILES | cell viability [1] | cell viability [2] | cell viability [3] | TCF/Wnt firefly luciferase reporter signal [4] | TCF/Wnt firefly luciferase reporter signal [5]
1 | C[C@]12C=CC(=O)C=C1CC[C@@H]1[C@@H]2[C@@H](O)C[C@@]2(C)[C@H]1CC[C@]2(O)C(=O)COC(=O)CCC(=O)O | 1.02 ± 0.028 | 1.01 ± 0.092 | 1.03 ± 0.014 | 1.075 ± 0.0071 | 0.969 ± 0.072
2 | COc1ccc2cc1Oc1ccc(cc1)C[C@H]1c3cc(c(OC)cc3CCN1C)Oc1c(OC)c(OC)cc3c1[C@H](C2)N(C)CC3 | 1.04 ± 0.13 | 0.897 ± 0.15 | 1.215 ± 0.0071 | 0.948 ± 0.025 | 0.889 ± 0.071
3 | C#C[C@]1(O)CC[C@H]2[C@@H]3CCC4=Cc5oncc5C[C@]4(C)[C@H]3CC[C@@]21C | 1.06 ± 0.021 | 0.936 ± 0.029 | 1.01 ± 0.035 | 1.04 | 0.817 ± 0.046
4 | C=C(NC(=O)C(=C)NC(=O)c1csc(C2=N[C@@H]3c4csc(n4)[C@H]4NC(=O)c5csc(n5)[C@H]([C@](C)(O)[C@@H](C)O)NC(=O)[C@H]5CSC(=N5)/C(=C/C)NC(=O)[C@H]([C@@H](C)O)NC(=O)c5csc(n5)[C@]3(CC2)NC(=O)[C@H](C)NC(=O)C(=C)NC(=O)[C@H](C)NC(=O)[C@H]([C@@H](C)CC)N[C@@H]2C=Cc3c([C@H](C)O)cc(nc3[C@H]2O)C(=O)O[C@@H]4C)n1)C(N)=O | 0.927 ± 0.044 | 1.05 | 0.999 ± 0.044 | 0.966 ± 0.18 | 1.05 ± 0.071
5 | CN(C)[C@@H]1C(O)=C(C(=O)NCN2CCCC2)C(=O)[C@@]2(O)C(O)=C3C(=O)c4c(O)cccc4[C@@](C)(O)[C@H]3C[C@@H]12 | 1.08 ± 0.13 | 1.06 | 1.02 ± 0.014 | 0.858 ± 0.067 | 1.04
6 | C[C@@H]1C[C@H]2[C@@H]3C[C@H](F)C4=CC(=O)C=C[C@]4(C)[C@@]3(F)[C@@H](O)C[C@]2(C)[C@@]1(O)C(=O)CO | 1.05 ± 0.057 | 0.889 ± 0.02 | 1.03 ± 0.028 | 1.02 ± 0.14 | 0.986 ± 0.076
7 | O=C(CCc1ccc(O)cc1)c1c(O)cc(O)cc1O[C@@H]1OC(CO)[C@@H](O)[C@@H](O)C1O (stereo not given in full) | 1.07 ± 0.064 | 1.01 ± 0.016 | 1.03 ± 0.021 | 0.909 ± 0.033 | 1.06 ± 0.092
8 | C[C@H]1[C@H](C)CC[C@]2(C(=O)O)CC[C@]3(C)C(=CC[C@@H]4[C@@]5(C)CC[C@H](O)C(C)(C)[C@@H]5CC[C@]43C)[C@H]12 | 0.978 ± 0.014 | 1.04 ± 0.014 | 1.03 ± 0.021 | 1.07 ± 0.057 | 1.06 ± 0.014
9 | CC(=O)O[C@@H]1CC(=O)[C@@]2(C)C(CC(=O)[C@]3(C)C2CC[C@@]2(C)[C@H](c4ccoc4)OC(=O)C4OC423)C1(C)C (stereo not given in full) | 1.025 ± 0.0071 | 1.025 ± 0.0071 | 0.981 ± 0.0057 | 0.986 ± 0.12 | 1.05 ± 0.098
10 | CCCCCCc1ccc(O)cc1O | 1.04 ± 0.061 | 1.14 ± 0.021 | 1.07 | 1.09 ± 0.014 | 1 ± 0.11
11 | COc1ccc(-c2coc3cc(O)ccc3c2=O)cc1 | 1.01 ± 0.071 | 1.01 ± 0.15 | 0.9355 ± 0.00071 | 0.998 ± 0.046 | 0.972 ± 0.069
12 | CCCNC(C)C(=O)Nc1ccccc1C (stereo not given) | 1 ± 0.013 | 0.972 ± 0.096 | 1.03 ± 0.028 | 0.912 ± 0.028 | 0.96 ± 0.03
13 | COc1c2c(cc3occ(-c4ccc5c(c4)OCO5)c(=O)c13)OC(C)(C)C=C2 | 0.973 ± 0.067 | 0.951 ± 0.11 | 0.9305 ± 0.005 | 0.799 ± 0.37 | 0.607 ± 0.49
14 | C=C[C@@]1(C)CC(=O)[C@]2(O)[C@@]3(C)[C@@H](O)CCC(C)(C)[C@@H]3[C@H](O)[C@H](OC(C)=O)[C@@]2(C)O1 | 1.09 ± 0.099 | 0.942 ± 0.069 | 1.12 ± 0.021 | 1.23 ± 0.05 | 1.14 ± 0.099
